Bioassay records from PubChem.
Rows were chosen to be rich in hits. Some 4% of all compounds tested hit in one or more screens of this group.
TRHR agonist: qHTS for Small Molecule Agonists and Allosteric Enhancers of Human TRH Receptor: Primary Screen for Agonists | Thyrotropin-releasing hormone receptor (Homo sapiens), P34981 | TRHR cells, calcium flux fluo-8, FDSS agonist mode | activation, % at 2 µM | 0.18% of 360,000 active; also: 0% is about no effect
Target sequence (P34981 whole entry, looked up): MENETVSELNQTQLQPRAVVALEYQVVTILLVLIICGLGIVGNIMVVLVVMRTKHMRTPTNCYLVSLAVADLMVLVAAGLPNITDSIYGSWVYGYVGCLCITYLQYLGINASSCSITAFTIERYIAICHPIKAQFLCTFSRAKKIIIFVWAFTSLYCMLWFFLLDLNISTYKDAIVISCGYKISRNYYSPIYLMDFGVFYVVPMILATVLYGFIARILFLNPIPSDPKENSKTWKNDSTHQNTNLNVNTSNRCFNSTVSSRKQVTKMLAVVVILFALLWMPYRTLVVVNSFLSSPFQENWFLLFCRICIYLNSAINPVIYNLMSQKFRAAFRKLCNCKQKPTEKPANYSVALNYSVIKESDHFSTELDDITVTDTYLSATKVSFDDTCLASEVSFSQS
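Agonist-mode FDSS calcium read (Ex 480/Em 530, 1 s cycles) in 1536-well TRHR cells with fluo-8 dye, after 10-cycle baseline and 23 nL compound addition; TRH at EC20 (10 nM final) added afterwards for the enhancer phase.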
TRHR enhancer: qHTS for Small Molecule Agonists and Allosteric Enhancers of Human TRH Receptor: Primary Screen for Enhancers; Thyrotropin-releasing hormone receptor (Homo sapiens), P34981; TRHR cells, fluo-8 calcium fluorescence, EC20 TRH enhancement; enhancement, % at 2 µM; 0.66% of 360,000 active; in the data active = enhancement above about 30%; also: 0% is about no effect
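Enhancer read-out: after compound pinning and an initial kinetic agonist-mode read, an EC20 of TRH (10 nM final) was injected and fluo-8 calcium signal (Ex 480/Em 530) followed at 1 s/cycle for 100 cycles in TRHR-expressing cells.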
D1 potentiator: Potentiators of Human D1 Dopamine Receptor: qHTS | D(1A) dopamine receptor (Homo sapiens), P21728 | AID 504651, 2011 | HEK293 TREx D1 cells, calcium flux, dopamine EC20 potentiation | 0.036% of 360,000 active | potentiation, % at 10 µM; in the data active = potentiation above about 30%; also: 0% is about no effect
Glioma ERSR ind: qHTS for Inducers of the Endoplasmic Reticulum Stress Response (ERSR) in Human Glioma: qHTS; U87-MG GRP78 promoter luciferase reporter, 16 h; Potency, µM, for inactives: at the highest dose activation, usual class: activators; 0.02% of 420,000 active; AID 602332, 2012; active = well fitted activation curve with a large enough effect; also: potency is read from the fitted curve at half-maximal effect; series mostly up to about 76 µM; % of control where 0% means no effect; nearly all actives have a fitted effect of over 35% in size
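ERSR induction read as luciferase luminescence (Bright-Glo, 10 min at room temperature) in stably transfected human U87-MG glioma cells exposed to compounds for 16 h, using GRP78 as sensor.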
D1 antagonist: Antagonist of Human D 1 Dopamine Receptor: qHTS | 3.2% of 360,000 active | activity change, negative = inhibition, % at 10 µM | HEK293 TREx D1 cells, calcium flux, dopamine EC80; stronger effect = lower value; in the data active = activity change below about -30%; also: % is scaled to controls: 0 for no effect and ±100 for the full control effect
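Calcium flux readout: force-coupled, inducible Hek293 Trex D1 line, cells induced overnight at 30 C with tetracycline, dye-loaded 30–90 min at RT. Antagonism scored against EC80 dopamine challenge given 180 s after compound.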
D1 ag: Allosteric Agonists of the Human D1 Dopamine Receptor: qHTS | HEK293 T-REx D1 cells, calcium flux, agonist mode | AID 504660, 2011 | activation, % at 2 µM | 1% of 360,000 active | D(1A) dopamine receptor (Homo sapiens), P21728; also: 0% is about no effect
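Inducible HEK293 T-REx D1 cells, force-coupled to calcium signalling, were plated at 4000 cells/well with tetracycline and held overnight at 30 C. After no-wash calcium dye loading, compound-evoked calcium rise over 180 s flagged agonists.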
Numbers without * were called inactive; x = no result shown; ! = a repeat was not active. Rule as the data show it, unless noted: active = activation above about 30%; inactive = the rest.

SMILES | TRHR agonist | TRHR enhancer | D1 potentiator | Glioma ERSR ind | D1 antagonist | D1 ag
CCc1cccc(C)c1NS(=O)(=O)c1c(C(=O)N2CCCCCC2)c(C)n(C)c1C | -0.4 | -2.5 | -3.6 | -2.9% | 15.4 | 1.1
Cc1ccc(NC(=O)C(C)OC(=O)Cc2c[nH]c3ccccc23)cc1 (configuration not stated) | -0.6 | -8.2 | -1.9 | 1.0% | -55.8* | -1.2
COc1cccc(N2CC(C(=O)OC(C)C(=O)c3ccccc3)CC2=O)c1 (configuration not stated) | -0.7 | 0.7 | -0.7 | -3.9% | 9.5 | 3.0
CCc1cc2c(=O)c(-c3nc4ccccc4n3C)coc2c(CN2CCCC(C)C2)c1O (configuration not stated) | -0.1 | 0.2 | -1.9 | 1.8% | 9.3 | 2.4
Cc1ccc(-c2nnn(CC(=O)N(c3cccc(F)c3)C(C(=O)NC(C)(C)C)c3ccco3)n2)o1 (configuration not stated) | 0.1 | -0.8 | -2.0 | -2.3% | -38.8* | 0.1
CC(=O)C1=C(C)Nc2ncnn2C1c1cccc(OCc2ccccc2)c1 (configuration not stated) | -0.3 | 24.8 | -9.8 | -2.0% | -31.3* | -2.5
COC(=O)c1oc2ccccc2c1-n1cccc1 | 0.4 | -1.8 | -2.6 | -0.8% | -8.0 | 2.8
O=C(CC1Sc2ncnn2C1=O)Nc1ccccc1 (configuration not stated) | -0.6 | 30.3* | -2.4 | -1.9% | 0.9 | 0.6
COc1ccc2c(c1OC)OCC(c1ccc(OC)c(OC)c1OC)C2 (configuration not stated) | x | x | x | -2.0% | x | x
COc1ccc2c(c1OC)C[N+]1([O-])CCc3cc4c(cc3C1C2)OCO4 (configuration not stated) | -0.2 | -2.5 | -2.2 | -4.2% | -38.2* | 2.7
CN1C(=O)NC(c2ccc(C(F)(F)F)cc2)C2=C1CC(C)(C)CC2=O (configuration not stated) | -0.1 | -3.5 | -0.7 | -4.1% | 8.1 | 31.6*
CCCCCC(=O)N1C[C@@H](n2cc(COC(=O)c3ccccc3)nn2)[C@H](O)C[C@@H]1c1ccc(OC)cc1 | x | x | x | -6.0% | x | x
Cc1ccc(-c2nnc(-c3cc(C)on3)o2)cc1 | 0.8 | 0.0 | -8.9 | -5.0% | 4.9 | 4.4
Cc1cc(C)n2nc(-c3ccsc3-n3c(C)ccc3C)cc2n1 | 0.6 | -4.9 | -1.6 | 1.1% | -55.2* | 2.1
COCCCNC(=O)Cn1ncc2c(=O)oc3ccccc3c21 | 0.5 | 3.9 | -6.0 | -4.1% | -30.3* | 3.9
Clc1ccc(OCCSCc2nc3ccccc3[nH]2)cc1 | 0.0 | 2.4 | -3.8 | -10.3% | -49.1* | 21.4
NC(=S)N=Nc1c(O)[nH]c2ccccc12 | 0.6 | -0.9 | 0.7 | -1.9% | -11.9 | 3.2
COc1cc(NCCCCCCN)c2ncccc2c1OC | x | x | x | -13.4% | x | x
CCOc1ccccc1CN1CCCC(C(=O)Nc2cccc(-n3cccn3)c2)C1 (configuration not stated) | -0.4 | 4.1 | -11.9 | -4.8% | -63.8* | 49.3*
CN(C)S(=O)(=O)c1ccc(Cl)c(NC(=O)CN2CCN(Cc3ccc4c(c3)OCO4)CC2)c1 | -1.9 | -3.2 | -0.5 | 0.5% | -57.8* | 10.2
CC1(C)CC(=O)C2=C(C1)Nc1ccccc1N=C2 | 18.8 | -3.9 | 9.8 | x | -11.1 | 38.7*
CCC1(CC)NC(=S)N(Nc2ccccc2)C1=O | 0.2 | 0.5 | -9.0 | 0.1% | -33.1* | -0.1
COc1cc(/C=C/C(=O)N2CCCCC2=O)cc(OC)c1OC | x | x | x | -10.7% | x | x
CCOc1ccc(-n2c(SCC(=O)Nc3ccc(CC)cc3)nc3c(oc4ccccc43)c2=O)cc1 | 0.3 | 4.9 | -0.4 | -1.3% | 6.1 | -1.8
Fc1ccccc1N1CCN(Cc2nnc(-c3ccc4c(c3)OCO4)o2)CC1 | -0.4 | -6.8 | -2.5 | -1.5% | -6.4 | 6.8
COc1ccc(CCN2C(=O)c3[nH]nc(-c4ccccc4O)c3C2c2ccc(OC)cc2)cc1 (configuration not stated) | 0.5 | 10.3 | 3.0 | 1.5% | 6.4 | 0.5
Cn1c(=O)c(C(N)=S)cn(-c2ccccc2)c1=O | -0.8 | -5.3 | 3.4 | -1.6% | -10.3 | 5.3
CCOc1ccc(/C=C/C(=O)c2ccccc2)cc1 | -1.6 | -9.7 | -1.1 | -3.4% | -2.1 | 1.7
O=c1c2ccccc2nnn1CSc1nnc(COc2ccc(Cl)cc2)n1Cc1ccco1 | 0.5 | -2.3 | 6.1 | -3.9% | -22.5 | 1.8
